Screens deposited in PubChem by National Center for Advancing Translational Sciences (NCATS).
Marburg entry inh – blocks Marburg virus binding to or entry into cells | Potency, µM (series often up to 37.8 µM), for the others: at the top dose activity change, negative = inhibition, actives largely listed as inhibitors | AID 540276 | Marburg virus pseudotyped entry inhibition, cell reporter | actives 1.8% (n = 300,000); calls by dose curve; tested in HEK293 cells; also: potency is read from the fitted curve at half-maximal effect
Lassa entry inh – blocks Lassa virus binding to or entry into cells; Potency, µM (highest dose often 37.9 µM), inactives show top-dose activity change, negative = inhibition, actives largely listed as inhibitors; Lassa virus pseudotype entry inhibition, cell reporter; actives 1.2% (n = 300,000); calls by dose curve; tested in HEK293 cells; also: potency is read from the fitted curve at half-maximal effect; nearly all actives have a fitted effect of over 50% in size
FMDV inh – blocks foot and mouth disease virus. FMDV antiviral cell-based qHTS. Potency, µM (highest dose often 57.9 µM), without a hit: at the highest dose activity change, negative = inhibition, usual class: inhibitors. actives 1.2% (n = 410,000). AID 1159524; calls by dose curve; tested in HEK293T cells; also: read-out not given here; potency is read from the fitted curve at half-maximal effect; nearly all actives have a fitted effect of over 45% in size
Giardia FBPA inh-1 – Giardia lamblia aldolase inhibition; A8B2U2; purified Giardia FBPA; Potency, µM (titrated, usually from 59.6 µM), for inactives: at the highest dose activity, negative = inhibition, usual class: inhibitors; actives 0.71% (n = 290,000); also: potency is read from the fitted curve at half-maximal effect; nearly all actives have a fitted effect of over 55% in size
Target sequence (A8B2U2 whole entry, looked up): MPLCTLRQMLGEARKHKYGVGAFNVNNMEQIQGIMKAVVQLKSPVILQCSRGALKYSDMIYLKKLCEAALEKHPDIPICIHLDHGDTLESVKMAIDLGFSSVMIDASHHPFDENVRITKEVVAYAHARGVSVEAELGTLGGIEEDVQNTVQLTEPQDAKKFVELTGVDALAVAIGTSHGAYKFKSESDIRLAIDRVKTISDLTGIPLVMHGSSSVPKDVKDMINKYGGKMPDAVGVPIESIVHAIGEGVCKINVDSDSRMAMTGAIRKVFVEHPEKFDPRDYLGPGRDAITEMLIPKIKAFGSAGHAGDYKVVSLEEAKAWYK
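40 nM FBPA preincubated 10 min at RT with compound (up to 57.5 uM final), then substrate plus GAPDH/TPI/NAD/arsenate coupling and diaphorase/resazurin added. Fluorescence read after 20 min at RT, 525/598 nm.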
HCMV antiviral – inhibitors of human cytomegalovirus; HFF cells, HCMV-luciferase reporter, 72 h; stronger effect = lower value; activity change, negative = inhibition, % at 57.5 µM; actives 4.5% (n = 410,000); AID 1259415; in the data active = activity change below about -60%; inconclusive = no clear call, values can overlap the other calls; inactive = above about -39%
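After 16 h attachment at 37C, HFF cells received test compound and HCMV-luciferase (1 PFU/cell); reporter luminescence read 72 h later, data normalized against buffer-only and known inhibitor Salinomycin.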
HCV inh – HCV inhibition | Huh7.5.1 HCVcc-Cre infection, luciferase reporter, 44 h | Potency, µM (titrated, usually from 41.8 µM), for inactives: at the top dose activity change, negative = inhibition, hits mostly inhibitors | actives 3.4% (n = 340,000); also: potency is read from the fitted curve at half-maximal effect
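Cells seeded at 1,000/well and cultured 4 h, then compounds added followed by HCVcc-Cre virus (~0.5 moi). After 44 h further culture, luciferase substrate was added, plates held 15 min at room temperature, and luminescence read for 15 sec.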
Giardia growth – blocks growth of Giardia lamblia trophozoites; shares compounds with Giardia FBPA inh-1; Giardia lamblia trophozoite growth inhibition; Potency, µM (titrated, usually from 57.5 µM), inactives show at the highest dose activity change, negative = inhibition, actives largely listed as inhibitors; actives 5% (n = 1,500);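 also: potency is read from the fitted curve at half-maximal effect; trophozoites exposed to compound for 48 h at 37 °C; nearly all actives have a fitted effect of over 70% in size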
Mammal cell tox – mammalian cytotoxicity of Giardia aldolase inhibitor hits; shares compounds with Giardia FBPA inh-1; mammalian cell viability counter-screen, qHTS; Potency, µM (highest dose often 57.5 µM), for the others: top-dose viability change, negative = toxicity, usual class: inhibitors; actives 4% (n = 1,500); AID 2786;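 also: Chinese hamster ovary cells used as mammalian cytotoxicity surrogate; viability measured as cellular ATP by luminescence; potency is read from the fitted curve at half-maximal effect; compound exposure lasted 48 h before reading; nearly all actives have a fitted effect of over 60% in size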
Giardia FBPA inh-2 – confirmation of Giardia fructose-bisphosphate aldolase inhibitors. actives 5% (n = 1,500). shares compounds with Giardia FBPA inh-1. AID 2787. Potency, µM (series often up to 57.5 µM), for inactives: top-dose activity change, negative = inhibition, usual class: inhibitors. purified Giardia aldolase enzyme activity, qHTS; also: potency is read from the fitted curve at half-maximal effect; nearly all actives have a fitted effect of over 45% in size
Rabbit FBPA inh – rabbit FBP aldolase inhibition by Giardia aldolase hits; AID 2794; actives 4% (n = 1,500); Rabbit muscle FBPA enzyme inhibition, selectivity counter-screen; shares compounds with Giardia FBPA inh-1; Potency, µM (titrated, usually from 57.5 µM), for inactives: at the top dose activity, negative = inhibition, usual class: inhibitors; also: potency is read from the fitted curve at half-maximal effect; nearly all actives have a fitted effect of over 60% in size
Target sequence (P00883 whole entry, looked up): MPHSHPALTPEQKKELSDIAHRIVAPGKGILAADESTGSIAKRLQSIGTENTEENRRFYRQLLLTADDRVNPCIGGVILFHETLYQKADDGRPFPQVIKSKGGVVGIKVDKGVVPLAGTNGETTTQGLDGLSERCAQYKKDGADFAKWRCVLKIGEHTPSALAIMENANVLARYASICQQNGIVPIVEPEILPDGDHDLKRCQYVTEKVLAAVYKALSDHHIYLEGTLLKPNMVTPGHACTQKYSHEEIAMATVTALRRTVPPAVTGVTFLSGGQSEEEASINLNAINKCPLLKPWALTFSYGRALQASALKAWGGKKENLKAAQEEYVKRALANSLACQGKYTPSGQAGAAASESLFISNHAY
GAPDH coupling – GAPDH inhibition flagged for Giardia aldolase hits | shares compounds with Giardia FBPA inh-1 | GAPDH coupling enzyme counterscreen, biochemical, qHTS | Potency, µM (series often up to 57.5 µM), inactives show at the top dose activity change, negative = inhibition, actives largely listed as inhibitors | actives 6% (n = 1,500) | AID 2795; also: potency is read from the fitted curve at half-maximal effect; nearly all actives have a fitted effect of over 55% in size
Active calls of the source: *; ? = inconclusive; / = no result given; ! = a repeat was not active; [ ] = remark or other dose. Most compounds without a hit are left out; they make up all but 8.3% or so of the library. Unless noted, calls follow the shape of the dose curve; as a rule, active = well fitted curve in the direction sought with a large enough effect; inconclusive = small, poorly fitted or top-dose-only effect, or another doubt; inactive = no such curve, though single readings can be large; an effect the other way counts as inactive or inconclusive. % is scaled to controls: 0 for no effect and ±100 for the full control effect.

SMILES	Marburg entry inh	Lassa entry inh	FMDV inh	Giardia FBPA inh-1	HCMV antiviral	HCV inh	Giardia growth	Mammal cell tox	Giardia FBPA inh-2	Rabbit FBPA inh	GAPDH coupling
CC1CC(C)CN(C(=O)COC(=O)CN2C(=O)c3ccccc3C2=O)C1 (centres undefined)	6%[46.1 µM]	-1%[46.1 µM]	-9%	/	-19	3%	/	/	/	/	/
Cc1ccc(OCCCn2ccnc2)c(Br)c1	/	/	11%	18µM*	66	-20%	-8%[10.4 µM]	19%	2%	14%	3%
OCC1(Cc2ccccc2)CCN(Cc2cnc(-c3ccc(Cl)cc3)nc2)CC1	?	?	-8%	1%	-67*	10µM*	/	/	/	/	/
COc1ccc(Cl)cc1C(=O)Nc1ccccc1N1CCCCC1	/	/	?	-1%	-15	11µM*	/	/	/	/	/
COC(=O)c1ccc(N=Nc2c(C)[nH]n(-c3ccccc3)c2=O)cc1	/	/	-3%	13µM*	0	6%	-24%	18%	8%	-2%	8%
C/C(CC1CC(C)(C)OC1=O)=N\NC(N)=S (centres undefined)	-9%[46.1 µM]	23%	22%	20µM*	?	-24%	-29%	-12%	5%	5%	3%
O=C(Nc1cccc(F)c1)N1CCC2(CC1)CCN(C(=O)c1ccco1)CC2	/	/	1%	6%	/	/	/	/	/	/	/
COc1ccc(OC)c(NC(=O)C2C3CCC(C3=C(C)C)C2C(=O)O)c1 (centres undefined)	-5%	5%	-2%	3.5µM*	-1	?	-8%[38.3 µM]	-6%	?	?	?
Oc1ccccc1N=Cc1c(O)ccc2ccccc12	-13%[46.1 µM]	-5%[46.1 µM]	-1%	?	-70*	-7%	7%[38.3 µM]	-14%	0.33µM*	?	-28%
COc1cc(C(=O)NC(=S)N2C[C@H]3C[C@H](C2)c2cccc(=O)n2C3)cc(OC)c1OC	/	/	-4%	11µM*	24	5%	11%[10.4 µM]	17%	3%	10%	9%
CN(C)C(=O)n1nnnc1Cc1ccc(-c2ccccc2)cc1	/	/	-17%	0%	/	/	/	/	/	/	/
O=C1NC(=O)C(c2ccccc2[N+](=O)[O-])=C1Nc1ccc(O)c(Cl)c1	64%	-2%	0%	25µM*!	?	-17%	-16%	-4%	?	?	-19%
O=C(NNC(=S)Nc1ccc(Cl)c(Cl)c1)c1ccccn1	/	/	12%	14µM*	-82*	4.5µM*	-15%[10.4 µM]	?	28%	15%	18%
CC(=O)Nc1cc(-c2nc3ccccc3s2)ccc1C	/	10%[46.1 µM]	49%	/	93	/	/	/	/	/	/
NNc1ccc(Cl)nn1	1%[46.1 µM]	4%	-6%	20µM*	0	-1%	12%	-1%	-5%	0%	-17%
O=C(N/N=C/C(Cl)=C/c1ccccc1)c1ccccn1	?	?	50%	-1%	13	8%	/	/	/	/	/
COc1ccc(NC(=O)CC(NCc2ccccn2)C(=O)O)cc1 (centres undefined)	-7%[46.1 µM]	1%[46.1 µM]	-5%	11µM*	20	0%	20%	10%	14%	-12%	-11%
CCOC(=O)Cc1csc(NC(=O)CCC(=O)O)n1	5%[46.1 µM]	22%[46.1 µM]	6%	4%	5	15%	/	/	/	/	/
CC(Oc1ccccc1)C(=O)NCC1Cc2cc(F)cc(-c3ccccn3)c2O1 (centres undefined)	/	/	-13%	/	/	/	/	/	/	/	/
Nc1c(Cl)cc(C(=O)NC2CC2)cc1Cl	11µM*	0%[46.1 µM]	-1%	/	2	-2%	/	/	/	/	/
CCN(CC)c1cc2c(cc1F)c(=O)c(S(=O)(=O)c1ccc(OC)cc1)cn2CC	/	-9%[46.1 µM]	-1%	/	?	/	/	/	/	/	/
COc1cc(-c2c(OC)cccc2OC)cc2c1OCCN(Cc1cn[nH]c1-c1ccc(Cl)cc1)C2	/	/	-1%	/	/	/	/	/	/	/	/
c1ccc(-c2nc(-c3cccc4ccccc34)c(Nc3ccc4ccccc4c3)o2)cc1	?	?	/	0%	/	/	/	/	/	/	/
COc1cccc2c1ncc1c(-c3ccc(C)cc3)nn(-c3ccc(F)cc3)c12	/	6%[46.1 µM]	-7%	/	-1	/	/	/	/	/	/
CN(C)S(=O)(=O)c1cccc(NC(=O)c2ccc(S(=O)(=O)N3CCCCC3)cc2)c1	?	-3%	-29%	/	-22	?	/	/	/	/	/
SMILES	Marburg entry inh	Lassa entry inh	FMDV inh	Giardia FBPA inh-1	HCMV antiviral	HCV inh	Giardia growth	Mammal cell tox	Giardia FBPA inh-2	Rabbit FBPA inh	GAPDH coupling
CC(C)COc1ccc(C(=O)NC(CC(C)C)C(=O)O)cc1 (centres undefined)	27%	4%	16%	5%	-6	24%	/	/	/	/	/
O=C(Nc1ccc(F)cc1)[C@H](CSCc1ccccc1)N1Cc2ccccc2C1=O	-10%[46.1 µM]	10%[46.1 µM]	42%	/	8	/	/	/	/	/	/
CCCCN(C)S(=O)(=O)c1ccc(C(=O)Nc2nnc(C3=COCCO3)o2)cc1	?	-4%	-21%	18µM*	-27	15%	?	14%	5%	1%	3%
c1ccc(-n2nnnc2CN2CCOCC2)cc1	/	/	-15%	-5%	-68*	22%	/	/	/	/	/
COc1ccc(/C=C/C(=O)NC(=S)N2C[C@H]3C[C@H](C2)c2cccc(=O)n2C3)cc1OC	/	/	-4%	7.9µM*	-10	?	?	1%	5%	0%	17%
COc1cccc(-c2sc3ccc(OC)cc3c2C#CCC(C)O)c1 (centres undefined)	/	/	-18%	/	54	?	/	/	/	/	/
CCNC(=O)C1CCCN1C(=O)C(CCCN=C(N)N)NC(=O)C(CC(C)C)NC(=O)C(Cc1cn(Cc2ccccc2)cn1)NC(=O)C(Cc1ccc(O)cc1)NC(=O)C(CO)NC(=O)C(Cc1c[nH]c2ccccc12)NC(=O)C(Cc1cnc[nH]1)NC(=O)C1CCC(=O)N1 (centres undefined)	/	/	-28%	10µM*	/	-12%	16%[38.3 µM]	2%	-4%	13%	0%
CC(C)CC(=O)N1CCC(N(CCc2ccccc2)Cc2ccccc2)CC1	/	/	-19%	25µM*	15	?	-12%	-8%	0%	0%	6%
COC(=O)CC1Oc2ccc(F)cc2-n2cc(-c3ccc(C)cc3)nc21 (centres undefined)	-28%[46.1 µM]	?	-7%	/	-39	/	/	/	/	/	/
